Sm TGR inh – S. mansoni TGR enzyme inhibition. Potency, µM (doses to about 114 µM), usual class: inhibitors. purified TGR, DTNB reduction, TNB absorbance 405 nm. AID 485364. hit rate 3% among 360,000. Q962Y6; also: nearly all actives have a fitted effect of over 60% in size
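TGR 20 nM + NADPH 100 uM (dispensed conc.), cpd preinc 15 min RT; start with NADPH (500 uM addition) then DTNB (15 mM addition). Kinetic TNB absorbance, 405 nm filter. Four-parameter Hill fit across titration.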
Pf growth 96h – P. falciparum growth inhibition at 96 hour, primary screen for plastid delayed-death inhibitors; AID 504834; hit rate 6.9% among 320,000; P. falciparum luciferase reporter growth, 96 h; Potency, µM (highest dose often 28.7 µM), usual class: inhibitors
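Compounds incubated with erythrocytes infected by luciferase-expressing P. falciparum (2% hematocrit, 0.05% parasitemia final) for 96 hours, 37 C in 5% CO2. Growth inhibition scored as decreased luciferase luminescence.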
HCMV inh – blocks human cytomegalovirus replication; HFF cells, HCMV-luciferase reporter, 72 h; hits give low values; activity change, negative = inhibition, % at 57.5 µM; hit rate 4.5% among 410,000; in the data active = activity change below about -60%; inconclusive = no clear call, values can overlap the other calls; inactive = above about -39%
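Human foreskin fibroblasts infected with luciferase-reporter HCMV at MOI 1 PFU/cell, compounds at two doses. Luciferase measured 72 h post infection; normalized to buffer-only basal and Salinomycin (10uM) controls.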
Pf growth 48h – inhibits P. falciparum growth in the first generation, 48 h; hit rate 5.9% among 310,000; P. falciparum luciferase growth in erythrocytes, 48 h; Potency, µM (highest dose often 28.7 µM), usual class: inhibitors
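In quantitative HTS format, infected erythrocytes bearing luciferase-reporter parasites were treated for a single generation at 37 C. Luminescence after adding detection reagent served as the growth measure.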
Giardia FBPA inh – Giardia lamblia aldolase inhibition | purified Giardia FBPA | Potency, µM (highest dose often 59.6 µM), usual class: inhibitors | hit rate 0.71% among 290,000 | AID 2451; also: nearly all actives have a fitted effect of over 55% in size
Target sequence (A8B2U2 whole entry, looked up): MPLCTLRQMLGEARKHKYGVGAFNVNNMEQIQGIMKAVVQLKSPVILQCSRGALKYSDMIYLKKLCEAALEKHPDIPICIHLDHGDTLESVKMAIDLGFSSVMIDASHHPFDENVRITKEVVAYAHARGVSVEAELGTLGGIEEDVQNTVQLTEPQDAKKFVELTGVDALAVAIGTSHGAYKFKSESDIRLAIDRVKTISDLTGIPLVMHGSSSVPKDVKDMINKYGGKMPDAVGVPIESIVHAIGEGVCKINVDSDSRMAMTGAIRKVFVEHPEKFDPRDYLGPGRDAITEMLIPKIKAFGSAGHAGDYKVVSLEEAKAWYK
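40 nM FBPA preincubated 10 min at RT with compound (up to 57.5 uM final), then substrate plus GAPDH/TPI/NAD/arsenate coupling and diaphorase/resazurin added. Fluorescence read after 20 min at RT, 525/598 nm.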
Large screens that a line does not name were inactive. Sampled rows, rich in hits. Any-hit rate of the full collection: about 14%. Unless noted, calls follow the shape of the dose curve; as a rule, active = well fitted curve in the direction sought with a large enough effect; inconclusive = small, poorly fitted or top-dose-only effect, or another doubt; inactive = no such curve, though single readings can be large; an effect the other way counts as inactive or inconclusive.

CS(=O)(=O)N1CCN(c2ccccc2NC(=O)c2cc3ccccc3o2)CC1	Pf growth 48h inconclusive
CCC1CC=CC2C1C(=O)N(Cc1ccccc1)C2c1cccc([N+](=O)[O-])c1 (centres undefined)	none (no result: Sm TGR inh, Pf growth 96h, HCMV inh, Pf growth 48h)
Cc1noc2ncnc(Sc3ccc(Br)cc3)c12	Sm TGR inh inconclusive, Pf growth 96h inconclusive, HCMV inh -106, Pf growth 48h inconclusive
Cc1cccc2c(N)c3c(nc12)CCCC3 (tested in a mixture with another compound)	Pf growth 96h inconclusive, Pf growth 48h 4.7µM (no result: Sm TGR inh)
CCc1ccc2occ(CC(=O)N(Cc3ccccc3)C3CCS(=O)(=O)C3)c2c1 (centres undefined)	none (no result: Pf growth 96h, Pf growth 48h, Giardia FBPA inh)
O=C(CNC(=S)N(Cc1ccc(F)cc1)C1CCCCC1)NCC1CCCO1 (centres undefined)	Pf growth 96h inconclusive, Pf growth 48h inconclusive
Cc1cc(C)cc(N(C(=O)c2snc(C(N)=O)c2N)C(C(=O)NCC2CCCO2)c2cccs2)c1 (centres undefined)	HCMV inh -93, Pf growth 48h inconclusive
Cc1c2cnn(CC(=O)N3CCOCC3)c(=O)c2c(C)n1Cc1ccccc1F	Pf growth 96h inconclusive
CCc1nc(N)nc(N)c1-c1ccc(N(C)Cc2ccccc2)c([N+](=O)[O-])c1	HCMV inh -97.2 (no result: Sm TGR inh, Pf growth 96h, Pf growth 48h, Giardia FBPA inh)
O=C(Cn1ncc2c([nH]c3ccccc32)c1=O)N1CCN(c2ccccn2)CC1	Pf growth 96h 1.31µM
CC(=O)N/C(=C\c1ccccc1)C(=O)OC(C)C(=O)NCc1ccccc1 (centres undefined)	none (no result: Giardia FBPA inh)
Cc1ccc(-c2nn(-c3ccccc3)cc2/C=N/NC(=O)c2ccc(Br)o2)cc1	Pf growth 96h inconclusive, Pf growth 48h inconclusive
O=C(C1CCN(S(=O)(=O)c2cccc3nsnc23)CC1)N1CC=C(c2ccccc2)CC1	Pf growth 48h inconclusive
COc1cc(C=O)c(Br)cc1OCC(=O)NCCc1ccccc1	HCMV inh inconclusive
Cc1cc(Nc2ccccc2)nn1C(=O)c1ccc(Br)cc1	HCMV inh inconclusive (no result: Pf growth 96h)
CCCCn1c(N)c(N(CC(C)C)C(=O)CCNC(=O)c2ccc(Br)cc2)c(=O)[nH]c1=O	Pf growth 96h inconclusive (no result: Giardia FBPA inh)
Cc1ccccc1-c1nc(CN2CCC(C(=O)NCc3ccccc3Cl)CC2)c(C)o1	none (no result: Pf growth 96h, Pf growth 48h, Giardia FBPA inh)
CCC1CCCCN1Cc1nc2c(c(=O)n(C)c(=O)n2C)n1Cc1ccccc1 (centres undefined)	Pf growth 96h 7.38µM, Pf growth 48h inconclusive
O=C(C1=C[C@@H](c2ccc(Br)cc2)C[C@@H](OCCCCO)O1)N1CCN(Cc2ccccc2)CC1	Sm TGR inh 20µM, Pf growth 96h 12µM, HCMV inh -94, Pf growth 48h 8.3µM
Cc1ccc(S(=O)(=O)N2[C@H](c3cccc(Cl)c3)CC(=O)[C@@H]3CN(S(=O)(=O)c4ccccc4C)[C@H](c4ccc(Cl)cc4)C[C@@H]32)cc1	HCMV inh -83 (no result: Sm TGR inh, Pf growth 96h, Pf growth 48h, Giardia FBPA inh)
NC(=S)N/N=C/c1c(O)ccc2ccccc12	Pf growth 96h inconclusive, HCMV inh inconclusive, Pf growth 48h 4.7µM
CC(C)(C)Cc1c(-c2ccc(Cl)cc2)nc2ccc(Br)cn12	none (no result: Sm TGR inh, Pf growth 96h, Pf growth 48h, Giardia FBPA inh)
CCn1cc(CN2CCCC(CO)(Cc3ccc(F)cc3)C2)c2ccccc21 (centres undefined)	HCMV inh -64, Pf growth 48h inconclusive
CC(C)CC1NC(=O)N(CC(=O)Nc2cc(F)ccc2F)C1=O (centres undefined)	none (no result: Giardia FBPA inh)
O=[N+]([O-])c1ccc(S(=O)(=O)CC(CN2CCOCC2)N2CCOCC2)cc1 (centres undefined)	Sm TGR inh inconclusive, Pf growth 96h inconclusive, HCMV inh -102
COC(=O)C(NC(=O)COc1ccccc1)(Nc1nc2c(s1)CCCC2)C(F)(F)F (centres undefined)	Sm TGR inh inconclusive, Pf growth 96h 10µM, Pf growth 48h inconclusive
COC(=O)CN(c1cc(Cl)ccc1OC)S(=O)(=O)c1ccc(C)cc1	HCMV inh inconclusive, Pf growth 48h 2.1µM
CC(C)CN(CC(C)C)c1nnc(NC(=O)Nc2cccc(C(F)(F)F)c2)s1	none (no result: Pf growth 96h, Pf growth 48h, Giardia FBPA inh)
O=C(COC(=O)c1ccccc1N1C(=O)C2C3CCC(C3)C2C1=O)c1ccccc1 (centres undefined)	Pf growth 96h 2.3µM
O=C(Nc1ccc(Br)cc1F)c1cccnc1	none
COc1ccc2c(c1)CCc1c(C(=O)Nc3c(C)nn(Cc4ccc(C)cc4)c3C)noc1-2	HCMV inh -96 (no result: Pf growth 96h, Pf growth 48h, Giardia FBPA inh)
CCn1c(=O)c2sccc2n(CC(=O)NCCC2=CCCCC2)c1=O	HCMV inh inconclusive
Cc1cc(N2CCCCC2)nc2ccc(NC(=O)/C=C/c3ccccc3OC(C)C)cc12	none (no result: Pf growth 96h, Pf growth 48h, Giardia FBPA inh)
N#Cc1c(NC(=O)c2ccc(Cn3cc(Br)cn3)o2)sc2c1CCCCCC2	HCMV inh -99
O=[N+]([O-])c1ccc(/C=N/NS(=O)(=O)c2ccc(Cl)cc2)o1	Sm TGR inh 12.6µM
